The results in this text go back to PubChem BioAssay AID602281 (The Scripps Research Institute Molecular Screening Center, 2012).

Each structure is given as a SMILES string. The campaign covered roughly 360,000 compounds. About 2,900 (0.81%) were called active. Shown is part of a subset that was picked to be rich in actives. Unmarked numbers belong to inactive results.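 The calls were made as follows: active = inhibition above the mean inhibition across every tested compound plus 3 SD (cut at about 22% in these data); inactive = the rest.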

The target of this assay is Perilipin-5 (Homo sapiens) + 1-acylglycerol-3-phosphate O-acyltransferase ABHD5 (Homo sapiens) (UniProt Q00G26+Q8WTS1). In words: ABHD5-PLIN5 interaction inhibitors, primary screen, cell lysate, split luciferase complementation, luminescence (AID 602281).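 Also: 0% = DMSO only wells and the 100% control is not disclosed.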 Particulars: Split G. princeps luciferase complementation, 4 h, at 4 µM, active compounds read high.
Chain of Perilipin-5 (Homo sapiens) + 1-acylglycerol-3-phosphate O-acyltransferase ABHD5 (Homo sapiens) (Q00G26 whole entry, looked up): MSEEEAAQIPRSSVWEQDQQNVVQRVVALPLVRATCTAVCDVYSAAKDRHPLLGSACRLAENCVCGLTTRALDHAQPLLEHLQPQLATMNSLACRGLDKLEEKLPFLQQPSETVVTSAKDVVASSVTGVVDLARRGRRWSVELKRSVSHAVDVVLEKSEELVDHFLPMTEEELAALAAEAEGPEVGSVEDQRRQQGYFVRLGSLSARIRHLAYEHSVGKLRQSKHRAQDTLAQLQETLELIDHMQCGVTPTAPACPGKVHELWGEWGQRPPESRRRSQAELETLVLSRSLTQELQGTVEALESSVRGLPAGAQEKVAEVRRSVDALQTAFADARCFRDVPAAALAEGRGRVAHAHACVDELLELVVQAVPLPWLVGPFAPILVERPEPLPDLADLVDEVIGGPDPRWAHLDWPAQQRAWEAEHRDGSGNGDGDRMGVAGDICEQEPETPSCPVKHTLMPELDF
Chain of Perilipin-5 (Homo sapiens) + 1-acylglycerol-3-phosphate O-acyltransferase ABHD5 (Homo sapiens) (Q8WTS1 whole entry, looked up): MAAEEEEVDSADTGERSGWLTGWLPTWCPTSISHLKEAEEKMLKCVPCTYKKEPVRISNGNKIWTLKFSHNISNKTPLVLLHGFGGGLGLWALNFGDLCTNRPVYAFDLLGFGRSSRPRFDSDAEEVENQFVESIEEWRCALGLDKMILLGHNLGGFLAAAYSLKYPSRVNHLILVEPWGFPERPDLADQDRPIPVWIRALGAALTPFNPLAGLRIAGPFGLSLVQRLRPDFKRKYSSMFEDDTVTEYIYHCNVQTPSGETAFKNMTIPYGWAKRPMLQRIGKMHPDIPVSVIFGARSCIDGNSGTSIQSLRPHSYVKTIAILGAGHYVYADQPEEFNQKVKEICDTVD
As for `Cc1ccc(SC(CC(=O)c2ccc(C(C)(C)C)cc2)C(=O)O)cc1` (stereo not drawn), the inhibition (in general, the drop in the measured response relative to a control, in per cent) was 84.9% (active).

Regarding `O=C(Cn1cnc2c(nnn2-c2ccccc2)c1=O)N1CCC(Cc2ccccc2)CC1`, the inhibition was 7.96%.

On to `O=C(OCc1cc(Cl)ccc1OC(F)F)c1cccnc1`, for which the inhibition is 4.48%.

As to `COc1ccc(S(=O)(=O)N2CCCCC2)cc1NC(=O)C1CC(=O)N(c2ccc3c(c2)OCCO3)C1` (stereo not drawn), the inhibition was 12.7%.

With `COc1ccccc1NC(=O)CSc1nnc(Cn2nnc(-c3ccccc3)n2)n1-c1ccccc1`, the inhibition is 7.76%.

`Cc1cc(C)nc(SCc2nnc(SCC(=O)Nc3ncc(C)s3)n2Cc2ccco2)n1`: the inhibition was 19.3%.

As for `CC(=O)c1c(C)n(-c2ccc(N(C)C)cc2)c2ccc(OCC(N)=O)cc12`, the inhibition is -5.31%.

On to `COc1ccc(C(=O)CCc2ccccc2O)c(OC)c1`, for which the inhibition was 0.27%.

For `CCN(CC)c1ccc(NC(=O)c2ccc(Cl)nc2)cc1`, the inhibition is -1.77%.

In the case of `N#CCOc1ccc(C2=NO[C@@H]3[C@@H]4C[C@@H]([C@H]5C(=O)N(c6ccc7c(c6)OCO7)C(=O)[C@@H]45)[C@H]23)cc1`, the inhibition is -3.78%.

On to `Cc1ccc(S(=O)(=O)N[C@H](CO)C(C)C)cc1`, for which the inhibition is 2.76%.

On to `O=C(Nc1ccccc1)c1nnsc1S(=O)(=O)c1ccc(Cl)cc1`, for which the inhibition was 58.3% (active).

With `COc1ccccc1CN(C)c1nnnn1-c1ccccc1`, the inhibition was -3.16%.

As for `O=C(NCCN1CCN(C(=O)c2cccc([N+](=O)[O-])c2)CC1)C(=O)NCc1ccc(Cl)cc1`, the inhibition is 12.1%.

`Nc1ccc2nc3c(=O)[nH]c(=S)[nH]c3nc2c1`: the inhibition was 35% (active).

For the compound `COc1ccc(CCNC(=O)Nc2ccc3c(c2)c(=O)n(C)n3C)cc1OC`, the inhibition was 3.03%.

With `C#CCOCCOCCOCCNc1nc(N2CCOCC2)nc(N2CCN(C(=O)[C@H](Cc3ccc(O)cc3)n3cc(CCO)nn3)CC2)n1`, the inhibition is -5.39%.

With `CCCCCNC(=O)C(c1ccc(OC)cc1)n1c(=O)c(-c2ccccc2)nc2ccccc21` (stereo not drawn), the inhibition is 1.61%.

As to `Cc1cc(C)c(C#N)c(SCS(=O)c2ccc(C(C)(C)C)cc2)n1` (stereo not drawn), the inhibition was 5.68%.

Turning to `COC(=O)c1ccc2nc(-c3ccc(C)cc3)c(Cc3ccc(OC)cc3C)n2c1`, the inhibition is 0.21%.

Consider `CCCC(C(=O)OCCN(CC)CC)(c1ccccc1)c1ccccc1`, for which the inhibition is 6.21%.

Take `COc1ccc(CNC(=O)C(c2ccc(O)cc2)N(Cc2ccco2)C(=O)c2snc(C(N)=O)c2N)cc1` (stereo not drawn): the inhibition was -11.3%.

Regarding `CC(C(=O)c1ccc(-c2ccccc2)cc1)[n+]1cccc(Br)c1` (stereo not drawn), the inhibition is 0.81%.
